Assay outcomes deposited in PubChem BioAssay by Broad Institute.
The list is not random: actives were taken first. Their share in the collection is about 1.3%.
C2C12 statin: suppressors of simvastatin-induced myotoxicity in C2C12 myotubes; ATP luminescence, 48 h; scaled: DMSO 0, geranylgeraniol control 100; rescue of ATP level, % at 7.49 µM; 0.78% of 330,000 active;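 active = mean ATP rescue above about 67%, or every replicate alone reaching that limit, limit read from the data, passing the limit was not always enough; inconclusive = no clear call, values can overlap the other calls; inactive = mean under the limit and some replicate under it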;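 note: myotubes were challenged with 10 µM simvastatin during compound exposure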
AI-2 QS modul: Vibrio harveyi AI-2 quorum sensing modulation. Vibrio harveyi JMH597 AI-2 luminescence/OD600 ratio, 9 h; hits give low values; strain lacks LuxN and CqsS sensors; 0 = neutral-control median. activity change, % at 7.5 µM. 0.4% of 300,000 active; in the data active = activity change below about -75%, passing the limit was not always enough; inconclusive = no clear call, values can overlap the other calls;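 note: luminescence divided by OD600 gain over 9 h not by final OD600 alone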
Rce1 inhib: blocks yeast Ras-converting enzyme | AID 2563 | yeast membranes, quenched prenylated peptide cleavage fluorescence | calls only | 0.27% of 290,000 active | Q03530;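 active = fall in fluorescence gain of 50% or more versus controls, with final raw signal at or below 3038400; inconclusive = same 50% fall but final raw signal above 3038400; inactive = fall in fluorescence gain under 50%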
Target sequence (Q03530 whole entry, looked up): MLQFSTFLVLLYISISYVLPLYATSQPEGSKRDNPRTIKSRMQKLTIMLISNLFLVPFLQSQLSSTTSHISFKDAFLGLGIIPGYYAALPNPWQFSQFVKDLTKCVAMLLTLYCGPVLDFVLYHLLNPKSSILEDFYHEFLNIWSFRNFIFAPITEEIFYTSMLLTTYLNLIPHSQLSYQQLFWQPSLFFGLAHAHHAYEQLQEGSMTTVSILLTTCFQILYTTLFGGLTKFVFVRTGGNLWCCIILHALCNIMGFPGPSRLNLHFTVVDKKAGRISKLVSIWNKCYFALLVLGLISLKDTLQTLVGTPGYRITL
PGC1a acetyl inh: modulators of PGC1a acetylation | U2OS PGC1a acetylation, AlphaScreen anti-acetyl-lysine; with virally co-expressed GCN5 acetyltransferase | 0.17% of 350,000 active | inhibition, % at 15.6 µM | AID 651687;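 active = every replicate shows inhibition of at least 40%; inconclusive = mean inhibition at least 40% but some replicate below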
HIF act: HIF pathway transcriptional activation. U2OS HRE-luciferase reporter, luminescence; normalized: DMSO 0%, desferrioxamine 100%. activation, % at 7.5 µM (by protocol). 0.32% of 300,000 active;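 active = mean activation of at least 10% of the iron chelator positive control signal, with at least half of replicates also reaching 10%; inconclusive = mean and replicate majority disagree about reaching 10%; inactive = mean and most replicates under 10%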
A number is an active result; . = inactive; ? = inconclusive; / = not tested or not shown; + = active, no number.

SMILES	C2C12 statin	AI-2 QS modul	Rce1 inhib	PGC1a acetyl inh	HIF act
O=C(C[C@@H]1CC[C@H](NC(=O)NC2CCCCC2)[C@@H](CO)O1)NCc1ccc(Cl)cc1	.	/	/	.	/
Oc1ccc(-c2csc(Nc3ccc4c(c3)OCO4)n2)c(O)c1	131.6	/	/	.	/
COc1ccc(N(Cc2cc3ccccc3[nH]c2=O)S(=O)(=O)c2ccccc2)cc1	182	.	.	.	.
Cc1ccc(S(=O)(=O)n2nc(OC(=O)C3CCCCC3)cc2N)cc1	.	.	.	.	.
FC(F)(F)c1nc2nncn2c2c1CCCCC2	149	.	.	.	.
O=C(COC(=O)c1ccccc1Nc1ccccc1)NCc1ccccc1	.	.	.	.	.
COc1cccc(-c2ncc3ccccn23)c1	/	.	.	.	.
COc1ccc(C(NC(=O)c2cc(OC)ccc2OC)c2ccccc2)cc1 (configuration not stated)	.	.	.	/	.
O=C(NCCc1ccc(Cl)cc1)C(=O)c1c[nH]c2ccccc12	/	.	.	/	.
O=C(/C=C/c1c(F)cccc1Cl)c1ccc(F)cc1	129	.	.	.	.
COc1ccc(NC(=O)CCC(=O)N(Cc2ccc(OC)c(OC)c2)c2nccs2)cc1	/	.	.	.	170
O=c1[nH]ncc(N/N=C\c2cccnc2)c1Cl	/	.	.	/	.
CCn1c(Cl)c(C=O)s/c1=N\S(=O)(=O)c1ccccc1	.	.	.	78	.
COc1ccc(N2C(=O)CC(C#N)=C2N)cc1	/	.	.	.	.
CCn1c(CNc2ccc(F)cc2)nnc1SCC(=O)Nc1ccc(OC)cc1	119	.	.	.	.
CCCc1cn(CC[C@H]2CC[C@H](NC(=O)C3CCCC3)[C@@H](CO)O2)nn1	.	/	/	.	/
C/C=C/c1cnc2c(c1)C(=O)N([C@H](C)CO)C[C@@H](C)[C@H](CN(C)C(=O)C1CCOCC1)O2	.	/	/	.	/
COc1ccc(C(NC(=O)c2c(F)c(F)c(F)c(F)c2F)c2ccccc2)cc1 (configuration not stated)	.	.	.	85	.
CCC1(C)C2(C#N)C(N)=NC(OC)(OC)C12C#N (configuration not stated)	72	.	.	.	.
O=C(Nc1ccc(S(=O)(=O)Nc2ccccc2)cc1)C1COc2ccccc2O1 (configuration not stated)	.	.	+	.	.
NC(=O)CCn1c(C(=O)c2ccc(Cl)cc2)c2ccccc2[n+]1[O-]	/	.	.	.	.
Cn1c(CNC(=O)c2ccco2)nnc1SCC(=O)N1c2ccccc2Sc2ccccc21	93.5	.	.	.	/
CCOCCCNC(=O)/C(C#N)=C/c1ccc([N+](=O)[O-])o1	.	-83	.	.	.
CCOc1ccccc1Oc1c(C)oc2c(CN3CCN(CCO)CC3)c(O)ccc2c1=O	/	.	.	.	.
O=C1NCC(O)=C1C=NCCCO	/	.	.	/	/
SMILES	C2C12 statin	AI-2 QS modul	Rce1 inhib	PGC1a acetyl inh	HIF act
O=S(=O)(CC(CN1CCOCC1)N1CCOCC1)c1ccccc1 (configuration not stated)	/	.	+	/	.
O=C(NCCC1=CCCCC1)C1COc2ccccc2O1 (configuration not stated)	146	/	/	.	/
Cc1cccc(NC(=O)c2onc3c2CCCC3)c1C	73	.	.	.	.
O=C(NNS(=O)(=O)c1ccccc1)c1ccc(S(=O)(=O)N2CCCCC2)cc1	/	-96	.	/	.
COc1cccc(S(=O)(=O)N[C@@H]2C=C[C@H](CC(=O)NC3Cc4ccccc4C3)O[C@@H]2CO)c1	/	/	/	.	/
CCn1c(=O)c(-c2ccccc2)c(O)c2ccccc21	.	.	+	.	.
COc1ccc(-c2ccc([C@@H]3[C@@H](CO)N4C(=O)CN(Cc5ccc(F)cc5)C[C@@H]34)cc2)cc1	/	/	/	.	/
C[C@H]1CN([C@@H](C)CO)C(=O)c2cccc(NS(=O)(=O)c3cn(C)cn3)c2O[C@@H]1CN(C)C(=O)Nc1ccc2c(c1)OCO2	.	/	/	.	/
CCCCOC(=O)Oc1ccc2c(=O)c(Oc3cc(C)cc(C)c3)coc2c1	/	.	.	/	.
O=C(NCCCN1CCCC1=O)c1cc(-c2ccc(F)cc2)nc2ccccc12	.	/	/	.	/
C[C@@H]1CN([C@@H](C)CO)C(=O)c2cc(NC(=O)CCCCCC(=O)Nc3ccccc3N)ccc2O[C@@H]1CN(C)S(C)(=O)=O	/	/	/	.	/
O=C(CC1SC(N2CCCC2)=NC1=O)Nc1ccc(C(=O)Nc2ncccc2O)cc1 (configuration not stated)	.	.	.	.	20
O=C(CCC(=O)N1CCOc2ccccc21)NC1CCCCCC1	.	.	.	.	.
Cc1cc(N2C(=O)C3C4C=CC(C4)C3C2=O)ccc1NC(=O)c1cccs1 (configuration not stated)	.	.	+	/	.
Cc1cccc(C)c1NC(=O)/C(C#N)=C/c1cccs1	84	.	.	.	.
C[C@H]1CCCCO[C@@H](CN(C)C(=O)c2ccccc2)[C@@H](C)CN([C@@H](C)CO)C(=O)c2cc(NC(=O)NC3CCCCC3)ccc2O1	.	/	/	.	/
CCC(=O)N(C)C[C@@H]1Oc2ncc(C#CCc3ccccc3)cc2C(=O)N([C@H](C)CO)C[C@@H]1C	.	/	/	101	/
C[C@@H]1CN([C@H](C)CO)C(=O)c2c(c3ccccc3n2C)-c2ccccc2CO[C@@H]1CN(C)C(=O)[C@@H]1CCCN1C	.	/	/	.	/
CC(C)[C@H](NC(=O)OCc1ccccc1)C(=O)OCC(=O)Nc1c(F)cccc1F	/	.	+	.	.
C[C@H](CO)N1C[C@H](C)[C@@H](CN(C)Cc2ccc(-c3ccccc3)cc2)Oc2ccc(N(C)C)cc2C1=O	.	/	/	.	/
O=C(Nc1ccc(F)cc1)c1sc2cc(C(F)(F)F)cnc2c1-c1cccs1	/	.	.	113.8	.
COc1ccc(-c2cnc3c(c2)C(=O)N([C@@H](C)CO)C[C@@H](C)[C@H](CN(C)C(=O)Cc2ccccn2)O3)cc1	.	/	/	.	/
Cc1nn(-c2ccccc2)c(N2CCCC2)c1/C=N/NC(=O)c1ccccc1O	/	.	.	/	.
O=[N+]([O-])c1cccc(/C=N/Nc2nc(NCc3ccccc3)nc(N3CCOCC3)n2)c1O	/	.	.	/	19
CO[C@@H]1CN(C)C(=O)c2cc(NC(=O)C3CC3)ccc2OC[C@H](C)N(CC2CCOCC2)C[C@H]1C	.	/	/	.	/
